Test results: PubChem BioAssay (EPA / NIEHS)
“And” between values parts separate entries of the source, which are not always exact repeats. Equal entries are not always repeated. Results filed as inconclusive are left out. Where a structure was tested more than once in an assay, its records may differ in their call. The source made the active and inactive calls. Rule for the calls: active = hit-call score of the fitted dose curve at least 0.9, where 1 is the maximum; inconclusive = response in the unintended direction; inactive = score below 0.9.

Key:
[1] = biological target: Estrogen receptor (Homo sapiens) (UniProt P03372); assay: OT_ER_ERaERa_1440: Odyssey Thera (OT) 24-hour HEK293T Protein-Complementation Assay for Estrogen Receptor-alpha/-alpha Homodimer (AID 2283349);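 note: hits raise fluorescence above DMSO for agonists and antagonists alike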
Estrogen receptor (Homo sapiens), sequence (P03372 whole entry, looked up, the tested form may be a part): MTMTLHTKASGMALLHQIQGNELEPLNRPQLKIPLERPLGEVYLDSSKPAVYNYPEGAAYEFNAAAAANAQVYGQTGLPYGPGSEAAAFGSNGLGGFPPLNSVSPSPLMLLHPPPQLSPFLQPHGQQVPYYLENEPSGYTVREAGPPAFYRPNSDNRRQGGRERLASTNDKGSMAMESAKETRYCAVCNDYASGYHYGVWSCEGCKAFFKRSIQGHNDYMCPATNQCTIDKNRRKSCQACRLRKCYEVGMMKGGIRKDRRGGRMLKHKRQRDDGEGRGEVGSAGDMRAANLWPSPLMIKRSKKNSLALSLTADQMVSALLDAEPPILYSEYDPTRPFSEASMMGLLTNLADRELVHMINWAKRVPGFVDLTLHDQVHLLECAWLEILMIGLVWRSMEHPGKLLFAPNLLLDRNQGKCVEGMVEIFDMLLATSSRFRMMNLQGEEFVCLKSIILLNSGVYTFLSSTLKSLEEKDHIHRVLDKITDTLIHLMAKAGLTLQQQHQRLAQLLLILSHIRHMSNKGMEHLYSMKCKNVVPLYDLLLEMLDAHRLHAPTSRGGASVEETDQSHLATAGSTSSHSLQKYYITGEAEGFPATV
Outline: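 Readout is the rise in mean fluorescence from reporter fragment complementation when ERα LBD (aa 310-547) units dimerize in HEK293T cells. Measured 24 h after dosing and analysed as increase over DMSO control.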

[2] = biological target: Estrogen receptor (Homo sapiens) (UniProt P03372); assay: OT_ER_ERaERa_0480: Odyssey Thera (OT) 8-hour HEK293T Protein-Complementation Assay for Estrogen Receptor-alpha/-alpha Homodimer (AID 2283351);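 note: rise in fluorescence from reassembled reporter fragments on ERα LBD homodimer in nucleus or whole cell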
Outline: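 HEK293T, stable ERα LBD (aa 310-547) PCA homodimer; 8 h compound exposure; fluorescence intensity, laser scanning cytometer; positive fitting direction, DMSO baseline.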

[3] = biological target: Estrogen receptor beta (Homo sapiens) (UniProt Q92731); assay: OT_ER_ERbERb_0480: Odyssey Thera (OT) 8-hour HEK293T Protein-Complementation Assay for Estrogen Receptor-beta/-beta Homodimer (AID 2283357);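 note: active means signal gain over DMSO baseline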
Estrogen receptor beta (Homo sapiens), sequence (Q92731 whole entry, looked up, the tested form may be a part): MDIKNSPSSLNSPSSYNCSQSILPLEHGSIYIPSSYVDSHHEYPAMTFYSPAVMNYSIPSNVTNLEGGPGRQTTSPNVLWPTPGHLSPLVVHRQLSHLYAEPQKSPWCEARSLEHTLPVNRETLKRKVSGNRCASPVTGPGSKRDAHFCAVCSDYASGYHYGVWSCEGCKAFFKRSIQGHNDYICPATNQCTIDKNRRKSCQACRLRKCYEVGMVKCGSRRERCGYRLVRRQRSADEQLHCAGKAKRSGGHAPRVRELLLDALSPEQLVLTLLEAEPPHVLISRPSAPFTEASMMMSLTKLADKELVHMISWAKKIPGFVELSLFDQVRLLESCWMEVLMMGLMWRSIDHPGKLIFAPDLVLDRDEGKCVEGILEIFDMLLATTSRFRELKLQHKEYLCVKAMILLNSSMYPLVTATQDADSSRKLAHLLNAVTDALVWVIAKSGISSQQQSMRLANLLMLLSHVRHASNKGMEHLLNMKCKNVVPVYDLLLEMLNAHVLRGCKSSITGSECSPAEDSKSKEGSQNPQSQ
Outline: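 Readout: increase in mean fluorescence intensity (nucleus for agonists; nucleus plus cytoplasm for antagonists) relative to DMSO, from a reporter-fragment complementation of human ER-beta LBD homodimer in HEK293T cells dosed 8 hours.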

PGR (gene 5241) = PGR (gene 5241) (UniProt P06401); assay: NVS_NR_hPR: NovaScreen (NVS) Nuclear Receptor Binding Assay for human Progestron Receptor (PR) (AID 2283360);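 note: active means loss of bound radioligand signal versus DMSO baseline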
Outline: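 Cell-free radioligand binding using receptor protein extracted from T47D cells, read by scintillation counting 18 hours after dosing. Loss of signal relative to DMSO baseline indicates displacement; primary screen single concentration 25 uM in duplicate, actives followed in concentration series.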

[4] = biological target: Retinoic acid receptor alpha (Homo sapiens) (UniProt P10276); assay: NVS_NR_hRARa_Agonist: NovaScreen (NVS) Nuclear Receptor Binding Assay for human Retinoic Acid Alpha Receptor Agonism (RAR) (AID 2283361)
Retinoic acid receptor alpha (Homo sapiens), sequence (P10276 whole entry, looked up): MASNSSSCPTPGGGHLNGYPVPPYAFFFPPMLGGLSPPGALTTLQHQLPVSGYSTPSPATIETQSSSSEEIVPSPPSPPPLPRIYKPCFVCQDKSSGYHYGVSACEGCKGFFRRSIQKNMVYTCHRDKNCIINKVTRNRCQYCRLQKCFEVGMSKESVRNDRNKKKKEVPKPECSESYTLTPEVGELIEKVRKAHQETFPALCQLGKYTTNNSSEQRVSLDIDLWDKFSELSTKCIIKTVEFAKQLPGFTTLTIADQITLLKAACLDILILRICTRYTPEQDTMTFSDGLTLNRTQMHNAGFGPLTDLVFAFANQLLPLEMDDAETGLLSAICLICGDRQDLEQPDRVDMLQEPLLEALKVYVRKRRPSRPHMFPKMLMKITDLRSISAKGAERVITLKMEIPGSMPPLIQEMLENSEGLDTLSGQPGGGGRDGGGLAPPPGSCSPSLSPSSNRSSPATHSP
Outline: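 Cell-free TR-FRET binding read-out with extracted human RARα protein, read 2 h after compound addition. Gain of signal scored against DMSO baseline. Primary screen at a single 25 uM in duplicate; actives then retested in concentration series.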

[5] = biological target: human Thyroid Receptor Alpha (TRa), THRA (gene 7067) (UniProt P10827); assay: NVS_NR_hTRa_Antagonist: NovaScreen (NVS) Nuclear Receptor Binding Assay for human Thyroid Receptor Alpha Antagonism (TRa) (AID 2283362);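 note: activity is loss of signal relative to DMSO baseline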
human Thyroid Receptor Alpha (TRa), THRA (gene 7067), sequence (P10827 whole entry, looked up): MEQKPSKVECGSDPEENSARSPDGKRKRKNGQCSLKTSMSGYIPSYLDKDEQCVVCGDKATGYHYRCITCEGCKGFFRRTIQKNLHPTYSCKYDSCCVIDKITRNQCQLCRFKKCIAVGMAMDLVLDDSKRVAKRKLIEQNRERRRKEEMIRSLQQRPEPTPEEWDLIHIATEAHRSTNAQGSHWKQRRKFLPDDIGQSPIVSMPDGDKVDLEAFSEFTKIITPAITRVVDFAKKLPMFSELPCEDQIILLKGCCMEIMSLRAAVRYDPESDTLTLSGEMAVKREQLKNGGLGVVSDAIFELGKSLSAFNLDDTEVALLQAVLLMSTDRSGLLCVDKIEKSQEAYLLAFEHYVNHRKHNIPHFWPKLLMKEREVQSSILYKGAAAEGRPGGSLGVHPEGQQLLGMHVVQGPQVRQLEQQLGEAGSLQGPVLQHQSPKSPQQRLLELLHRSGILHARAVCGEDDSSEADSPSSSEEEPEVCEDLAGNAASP
Outline: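 AlphaLISA chemiluminescent immunoassay readout, taken 1 h post-dosing in a cell-free system with extracted protein. Activity was scored as signal loss against DMSO negative control, from duplicate single-concentration (25 uM) testing followed by concentration-response follow-up.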

[6] = biological target: Glucocorticoid receptor (Homo sapiens) (UniProt P04150); assay: NVS_NR_hGR: NovaScreen (NVS) Nuclear Receptor Binding Assay for human Glucocorticoid Receptor (GR) (AID 2283363);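 for AC50: activity is loss of specific radioligand binding signal relative to DMSO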
Glucocorticoid receptor (Homo sapiens), sequence (P04150 whole entry, looked up): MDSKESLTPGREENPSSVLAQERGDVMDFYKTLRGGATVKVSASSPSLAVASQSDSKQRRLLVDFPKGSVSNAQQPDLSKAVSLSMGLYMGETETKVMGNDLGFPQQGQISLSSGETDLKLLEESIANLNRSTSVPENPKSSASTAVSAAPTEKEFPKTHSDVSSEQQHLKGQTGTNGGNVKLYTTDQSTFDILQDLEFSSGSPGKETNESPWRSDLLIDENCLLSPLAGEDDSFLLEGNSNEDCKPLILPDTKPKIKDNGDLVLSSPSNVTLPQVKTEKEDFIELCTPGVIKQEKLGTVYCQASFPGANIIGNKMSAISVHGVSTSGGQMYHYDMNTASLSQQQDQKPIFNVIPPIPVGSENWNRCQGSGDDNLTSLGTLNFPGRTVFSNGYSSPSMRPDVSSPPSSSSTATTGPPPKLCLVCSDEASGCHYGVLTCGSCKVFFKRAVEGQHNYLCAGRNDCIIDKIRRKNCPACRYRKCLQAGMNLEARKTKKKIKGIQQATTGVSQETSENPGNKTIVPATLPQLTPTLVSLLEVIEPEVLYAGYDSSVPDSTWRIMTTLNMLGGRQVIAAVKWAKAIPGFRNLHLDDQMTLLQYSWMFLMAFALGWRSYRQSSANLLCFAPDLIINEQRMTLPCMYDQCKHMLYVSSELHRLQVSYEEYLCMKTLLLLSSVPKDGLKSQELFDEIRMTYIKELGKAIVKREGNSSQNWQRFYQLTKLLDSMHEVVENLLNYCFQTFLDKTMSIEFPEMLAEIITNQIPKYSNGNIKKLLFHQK
Outline: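 Cell-free radioligand binding with extracted receptor protein, read by filter-based scintillation counting 16 hours after dosing. Loss of specific signal versus DMSO baseline was scored. Primary screen ran in duplicate at 25 uM; actives were followed up in concentration series.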

[7] = biological target: Peroxisome proliferator-activated receptor gamma (Homo sapiens) (UniProt P37231); assay: NVS_NR_hPPARg: NovaScreen (NVS) Nuclear Receptor Binding Assay for human Peroxisome Proliferator-activated Receptor gamma (PPARg) (AID 2283370)
Peroxisome proliferator-activated receptor gamma (Homo sapiens), sequence (P37231 whole entry, looked up): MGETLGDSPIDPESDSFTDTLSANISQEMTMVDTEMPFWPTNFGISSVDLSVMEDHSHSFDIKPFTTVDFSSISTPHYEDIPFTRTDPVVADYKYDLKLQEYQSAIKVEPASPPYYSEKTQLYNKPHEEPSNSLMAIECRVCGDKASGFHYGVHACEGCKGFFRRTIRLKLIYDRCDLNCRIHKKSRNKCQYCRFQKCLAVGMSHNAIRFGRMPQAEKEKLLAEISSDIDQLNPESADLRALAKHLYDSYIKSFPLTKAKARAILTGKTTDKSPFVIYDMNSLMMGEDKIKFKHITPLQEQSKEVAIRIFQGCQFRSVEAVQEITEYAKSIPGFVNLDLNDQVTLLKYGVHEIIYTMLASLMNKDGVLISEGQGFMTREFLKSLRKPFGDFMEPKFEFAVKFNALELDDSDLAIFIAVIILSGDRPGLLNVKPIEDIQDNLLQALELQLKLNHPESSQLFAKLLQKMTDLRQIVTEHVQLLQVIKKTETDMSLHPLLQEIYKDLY
Outline: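 FP read-out, 2 h post-dose, cell-free extracted receptor protein. Signal loss vs DMSO negative control = binding activity. Single-conc duplicate HTS at 25 uM; concentration-response follow-up for actives.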

[8] = biological target: Retinoic acid receptor alpha (Homo sapiens) (UniProt P10276); assay: NVS_NR_hRAR_Antagonist: NovaScreen (NVS) Nuclear Receptor Binding Assay for human Retinoic Acid Alpha Receptor Antagonism (RAR) (AID 2283358)
Outline: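 Cell-free TR-FRET binding assay on extracted receptor protein, run in antagonist mode; signal read 2 hours after chemical dosing. Loss of signal was fitted relative to DMSO baseline. Screened at 25 uM in duplicate, actives followed up in concentration series.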

[9] = biological target: guinea pig Sigma Receptor, Non-selective Binding, SIGMAR1 (gene 100135589) (UniProt Q60492); assay: NVS_OR_gSIGMA_NonSelective: NovaScreen (NVS) Nuclear Receptor Binding Assay for guinea pig Sigma Receptor, Non-selective Binding (AID 2283367)
guinea pig Sigma Receptor, Non-selective Binding, SIGMAR1 (gene 100135589), sequence (Q60492 whole entry, looked up): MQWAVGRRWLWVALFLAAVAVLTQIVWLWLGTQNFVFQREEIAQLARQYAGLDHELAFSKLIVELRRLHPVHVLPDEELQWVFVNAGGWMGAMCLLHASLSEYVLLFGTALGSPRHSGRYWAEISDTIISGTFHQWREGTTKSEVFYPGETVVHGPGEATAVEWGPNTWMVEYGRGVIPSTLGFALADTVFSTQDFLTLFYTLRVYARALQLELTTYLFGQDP
Outline: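 Guinea pig brain membranes, cell-free radioligand binding; read 1 h after dosing by filter-based scintillation counting. Loss of signal vs DMSO baseline taken as displacement. Primary screen single concentration 25 uM in duplicate; actives retested in concentration series.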

[10] = biological target: human Adenosine Transporter (Adot), SLC29A1 (gene 2030) (UniProt Q99808); assay: NVS_TR_hAdoT: NovaScreen (NVS) Transporter Assay for human Adenosine Transporter (Adot) (AID 2283368)
human Adenosine Transporter (Adot), SLC29A1 (gene 2030), sequence (Q99808 whole entry, looked up): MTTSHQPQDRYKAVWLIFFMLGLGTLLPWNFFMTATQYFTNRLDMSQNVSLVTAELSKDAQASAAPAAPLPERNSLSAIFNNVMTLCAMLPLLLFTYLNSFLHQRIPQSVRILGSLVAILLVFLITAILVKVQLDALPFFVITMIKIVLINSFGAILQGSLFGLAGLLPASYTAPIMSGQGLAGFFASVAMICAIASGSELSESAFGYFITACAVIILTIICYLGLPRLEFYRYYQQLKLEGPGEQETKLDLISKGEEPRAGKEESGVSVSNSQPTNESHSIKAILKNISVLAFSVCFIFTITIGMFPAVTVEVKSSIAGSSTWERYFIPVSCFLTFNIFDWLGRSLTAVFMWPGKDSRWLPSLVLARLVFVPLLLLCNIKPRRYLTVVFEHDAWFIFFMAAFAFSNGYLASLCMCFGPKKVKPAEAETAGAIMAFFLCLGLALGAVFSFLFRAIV
Outline: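 U937-derived membranes, cell-free radioligand binding, filter scintillation 1 h after dosing. 25 uM duplicate screen; hits (e.g. 30% inhibition) run in concentration-response up to 50 uM; loss of signal versus DMSO.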

[11] = tested on: guinea pig Dopamine Transporter (DAT), gene 100714898; assay: NVS_TR_gDAT: NovaScreen (NVS) Transporter Assay for guinea pig Dopamine Transporter (DAT) (AID 2283369);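 note: active compounds lower bound radioligand signal relative to DMSO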
Outline: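 Cell-free striatal membrane prep (guinea pig), 2 h exposure, filtration + scintillation readout of radioligand binding. Single-point 25 uM duplicate; actives rerun singleton, top conc 50 uM.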

[12] = biological target: rat Mineralocorticoid Receptor (MR), Nr3c2 (gene 25672) (UniProt P22199); assay: NVS_NR_rMR: NovaScreen (NVS) Nuclear Receptor Binding Assay for rat Mineralocorticoid Receptor (MR) (AID 2283355)
Outline: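 Cell-free radioligand binding to MR in adrenalectomized rat brain supernatant, scintillation counted 24 h after dosing. Loss of signal versus DMSO baseline marks displacement. Primary screen in duplicate at 25 uM; actives retested as concentration series.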

[13] = biological target: Androgen Receptor/SRC-1 Co-activator, AR (gene 367) (UniProt P10275); assay: OT_AR_ARSRC1_0960: Odyssey Thera (OT) 16-hour HEK293T Protein-Complementation Assay for Androgen Receptor/SRC-1 Co-activator (AID 2283353);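 note: actives raise the signal above DMSO so potency reflects increased AR and SRC-1 complex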
Androgen Receptor/SRC-1 Co-activator, AR (gene 367), sequence (P10275 whole entry, looked up, the tested form may be a part): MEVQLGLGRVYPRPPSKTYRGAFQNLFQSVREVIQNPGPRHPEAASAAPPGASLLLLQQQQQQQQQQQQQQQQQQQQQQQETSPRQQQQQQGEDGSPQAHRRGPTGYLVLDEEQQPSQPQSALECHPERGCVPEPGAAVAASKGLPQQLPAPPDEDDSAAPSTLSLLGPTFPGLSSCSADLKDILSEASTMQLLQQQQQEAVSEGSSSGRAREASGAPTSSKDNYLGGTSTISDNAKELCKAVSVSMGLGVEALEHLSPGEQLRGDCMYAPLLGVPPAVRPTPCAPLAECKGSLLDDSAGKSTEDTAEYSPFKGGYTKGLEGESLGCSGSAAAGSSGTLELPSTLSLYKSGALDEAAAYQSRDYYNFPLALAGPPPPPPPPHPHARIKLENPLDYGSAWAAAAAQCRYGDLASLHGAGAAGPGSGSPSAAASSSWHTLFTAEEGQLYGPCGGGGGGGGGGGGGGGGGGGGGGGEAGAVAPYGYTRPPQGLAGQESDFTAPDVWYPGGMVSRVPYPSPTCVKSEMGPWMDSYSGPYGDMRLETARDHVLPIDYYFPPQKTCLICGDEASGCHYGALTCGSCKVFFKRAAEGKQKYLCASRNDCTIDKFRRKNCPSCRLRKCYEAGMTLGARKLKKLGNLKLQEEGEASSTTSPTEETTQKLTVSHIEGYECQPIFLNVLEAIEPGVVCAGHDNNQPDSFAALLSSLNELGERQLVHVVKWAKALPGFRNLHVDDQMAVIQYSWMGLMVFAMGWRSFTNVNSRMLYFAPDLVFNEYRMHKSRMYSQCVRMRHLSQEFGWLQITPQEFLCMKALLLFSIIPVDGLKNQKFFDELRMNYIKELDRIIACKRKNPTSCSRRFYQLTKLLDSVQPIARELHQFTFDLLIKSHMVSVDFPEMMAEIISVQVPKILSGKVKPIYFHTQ
Outline: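 Split-Venus PCA, AR/SRC-1 fusions, stable HEK293T; 16 h compound exposure; imaged at 488 and 635 nm; N/C ratio (488 nm channel), min 400 cells/image; positive-direction fit, DMSO baseline.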

[14] = biological target: Androgen Receptor/SRC-1 Co-activator, AR (gene 367) (UniProt P10275); assay: OT_AR_ARSRC1_0480: Odyssey Thera (OT) 8-hour HEK293T Protein-Complementation Assay for Androgen Receptor/SRC-1 Co-activator (AID 2283354);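 note: hits raise the complementation signal above DMSO so AC50 marks enhancers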
Outline: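 HEK293T cells stably expressing AR and SRC-1 fused to split Venus YFP fragments via (Gly4Ser)2 linkers were read 8 h after compound dosing. Complementation was imaged at 488 and 635nm, and nuclear/cytoplasmic fluorescence ratio (488nm) was taken over ≥400 cells; gain-of-signal versus DMSO.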

[15] = biological target: rat Androgen Receptor (AR), Ar (gene 24208) (UniProt P15207); assay: NVS_NR_rAR: NovaScreen (NVS) Nuclear Receptor Binding Assay for rat Androgen Receptor (AR) (AID 2283366)
Outline: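 Cell-free radioligand binding on extracts of prostate from testosterone-pretreated rats, read by filter-based scintillation counting 18 h after dosing. Loss of bound signal fitted positively versus DMSO; primary screen in duplicate at 25 uM, actives followed up in concentration series.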

[16] = biological target: Estrogen receptor (Homo sapiens) + Estrogen receptor beta (Homo sapiens) (UniProt P03372+Q92731); assay: OT_ER_ERaERb_0480: Odyssey Thera (OT) 8-hour HEK293T Protein-Complementation Assay for Estrogen Receptor-alpha/-beta Heterodimer (AID 2283352)
Outline: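 Fluorescence intensity readout from a protein-fragment complementation reporter in HEK293T; ER-alpha/ER-beta LBD heterodimer. Dosing 8 h. Gain-of-signal fit relative to DMSO negative control; laser scanning cytometry of whole-well cell population.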

[17] = biological target: Nuclear receptor subfamily 1 group I member 2 (Homo sapiens) (UniProt O75469); assay: NVS_NR_hPXR: NovaScreen (NVS) Nuclear Receptor Binding Assay for human Pregnane X Receptor (PXR) (AID 2283365);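 note: a drop in FRET signal versus DMSO baseline means the compound binds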
Outline: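 TR-FRET signal read at 2 h in a cell-free human PXR binding format. DMSO served as negative control and baseline; activity scored as signal loss. Single-concentration duplicate screen (25 uM), then concentration-response follow-up.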

Measured: AC50

CC(C)N(C(=O)COc1nnc(C(F)(F)F)s1)c1ccc(F)cc1
inactive: [1] | [2] | [3]

N#Cc1c(Cl)c(Cl)c(Cl)c(C#N)c1Cl
active: [4] 36.9 µM | [5] 40.5 µM | [6] 0.177 µM | [7] 495 nM
inactive: [1] | [2] | [3] | PGR (gene 5241)

CCCN(CCOc1c(Cl)cc(Cl)cc1Cl)C(=O)n1ccnc1
active: [5] 6.39 µM | [9] 8.36 µM | [10] 8.65 µM | [11] 6.57 µM
inactive: [3] | [8] | PGR (gene 5241) | [6] | [7]

Oc1cc(Cl)ccc1Oc1ccc(Cl)cc1Cl
inactive: [12] | [3] | [6] | [7]
active: [11] 25.5 µM and 25 µM | [7] 11.6 µM and 16.2 µM and 6.67 µM

C#CCN1C(=O)COc2cc(F)c(N3C(=O)C4=C(CCCC4)C3=O)cc21
inactive: [1] | [2] | [13] | [14]

CCc1ccc(C(=O)NN(C(=O)c2cc(C)cc(C)c2)C(C)(C)C)cc1
inactive: [1] | [2] | [3]

COC(=O)c1ccccc1S(=O)(=O)NC(=O)Nc1nc(C)nc(OC)n1
inactive: [8]

CNC(=O)CSP(=S)(OC)OC
inactive: [1] | [2] | [12] | [3] | [5] | [7]
active: PGR (gene 5241) 6.3 µM

O=C(Nc1ccccc1)Nc1cnns1
inactive: [1] | [2] | [3]

O=C(O)COc1ccc(Cl)cc1Cl
inactive: [6] | [9]

O=C(O)CCCOc1ccc(Cl)cc1Cl
inactive: [13] | [14] | [3] | PGR (gene 5241) | [15] | [7]

CCC(C)Nc1c([N+](=O)[O-])cc(C(C)(C)C)cc1[N+](=O)[O-] (stereo not drawn)
inactive: [1] | [2] | [3] | [7]
active: [16] 34.7 µM

ClC1C(Cl)C(Cl)C(Cl)C(Cl)C1Cl (stereo not drawn)
active: [3] 50 µM | [11] 9.83 µM and 3.74 µM
inactive: [3] | PGR (gene 5241) | [17]

COc1cc(OC)nc(NC(=O)NS(=O)(=O)c2cc(NC=O)ccc2C(=O)N(C)C)n1
inactive: [5]
